We go through 40 compounds from the supplement of paper PMC6992640.

For the assay, the system named is UCD52 (cells of a triple-negative basal-like breast cancer xenograft). The assay is described as follows: cell viability of combination (% of vehicle); higher = less cytotoxic. The settings on record: 1 µM; 72 h; partner dose: 10 nM. The procedure:
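PDX cells were treated for 72 h with each drug at 1 µM plus afatinib (10 nM; 1 µM for WHIM30). Luciferase viability is expressed as percent of vehicle.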
Regarding `Cc1cn(-c2cc(NC(=O)c3ccc(C)c(Nc4nccc(-c5cccnc5)n4)c3)cc(C(F)(F)F)c2)cn1` [Nilotinib(AMN-107)] + CN(C)C/C=C/C(=O)Nc1cc2c(Nc3ccc(F)c(Cl)c3)ncnc2cc1O[C@H]1CCOC1 [Afatinib], the “cell viability of combination” value was 56.1.

As for `Clc1ccc(C(Cn2ccnc2)OCc2c(Cl)cccc2Cl)c(Cl)c1.O=[N+]([O-])O` (stereo not given) [Isoconazole nitrate] + CN(C)C/C=C/C(=O)Nc1cc2c(Nc3ccc(F)c(Cl)c3)ncnc2cc1O[C@H]1CCOC1 [Afatinib], the “cell viability of combination” value amounted to 78.3.

In the case of `COC(=O)NC(C(=O)N1CCCC1c1ncc(-c2ccc(-c3ccc(-c4cnc(C5CCCN5C(=O)C(NC(=O)OC)C(C)C)[nH]4)cc3)cc2)[nH]1)C(C)C` (stereo not given) + CN(C)C/C=C/C(=O)Nc1cc2c(Nc3ccc(F)c(Cl)c3)ncnc2cc1O[C@H]1CCOC1 [Afatinib], the “cell viability of combination” value came out at 59.1.

With `COC(=O)c1ccc2c(c1)NC(=O)C2=C(Nc1ccc(N(C)C(=O)CN2CCN(C)CC2)cc1)c1ccccc1` [Nintedanib (BIBF 1120)] + CN(C)C/C=C/C(=O)Nc1cc2c(Nc3ccc(F)c(Cl)c3)ncnc2cc1O[C@H]1CCOC1 [Afatinib], the “cell viability of combination” value came to 19.6.

As to `CCCCCCCCCCCCCCCCOP(=O)([O-])OCC[N+](C)(C)C` [Miltefosine] + CN(C)C/C=C/C(=O)Nc1cc2c(Nc3ccc(F)c(Cl)c3)ncnc2cc1O[C@H]1CCOC1 [Afatinib], the “cell viability of combination” value was found to be 69.5.

As for `C=CC(=O)Nc1cc(Nc2nccc(-c3cn(C)c4ccccc34)n2)c(OC)cc1N(C)CCN(C)C` + CN(C)C/C=C/C(=O)Nc1cc2c(Nc3ccc(F)c(Cl)c3)ncnc2cc1O[C@H]1CCOC1 [Afatinib], the “cell viability of combination” value turned out to be 50.2.

For the compound `C=C1C(=CC=C2CCCC3(C)C2CCC3C(C)CCCC(C)C)CC(O)CC1O` (stereo not given) [Alfacalcidol] + CN(C)C/C=C/C(=O)Nc1cc2c(Nc3ccc(F)c(Cl)c3)ncnc2cc1O[C@H]1CCOC1 [Afatinib], the “cell viability of combination” value turned out to be 50.

Turning to `CSc1ccc2c(c1)N(CCC1CCCCN1C)c1ccccc1S2.Cl` (stereo not given) [Thioridazine HCl] + CN(C)C/C=C/C(=O)Nc1cc2c(Nc3ccc(F)c(Cl)c3)ncnc2cc1O[C@H]1CCOC1 [Afatinib], the “cell viability of combination” value was 58.1.

For `Clc1ccc(CSC(Cn2ccnc2)c2ccc(Cl)cc2Cl)cc1.O=[N+]([O-])O` (stereo not given) [Sulconazole Nitrate] + CN(C)C/C=C/C(=O)Nc1cc2c(Nc3ccc(F)c(Cl)c3)ncnc2cc1O[C@H]1CCOC1 [Afatinib], the “cell viability of combination” value came to 74.1.

As to `CC(=O)c1cc2c(o1)C(=O)c1ccccc1C2=O` [Napabucasin] + CN(C)C/C=C/C(=O)Nc1cc2c(Nc3ccc(F)c(Cl)c3)ncnc2cc1O[C@H]1CCOC1 [Afatinib], the “cell viability of combination” value was found to be 17.4.

Turning to `CC[C@@H]1/C=C(\C)C[C@H](C)C[C@H](OC)[C@H]2O[C@@](O)(C(=O)C(=O)N3CCCC[C@H]3C(=O)O[C@H](/C(C)=C/[C@@H]3CC[C@H](Cl)[C@H](OC)C3)[C@H](C)[C@@H](O)CC1=O)[C@H](C)C[C@@H]2OC` [Pimecrolimus] + CN(C)C/C=C/C(=O)Nc1cc2c(Nc3ccc(F)c(Cl)c3)ncnc2cc1O[C@H]1CCOC1 [Afatinib], the “cell viability of combination” value worked out at 70.7.

Regarding `CCCCCOc1ccc(-c2ccc(-c3ccc(C(=O)N[C@H]4C[C@@H](O)[C@@H](O)NC(=O)[C@@H]5[C@@H](O)[C@@H](C)CN5C(=O)[C@H]([C@@H](C)O)NC(=O)[C@H]([C@H](O)[C@@H](O)c5ccc(O)cc5)NC(=O)[C@@H]5C[C@@H](O)CN5C(=O)[C@H]([C@@H](C)O)NC4=O)cc3)cc2)cc1` [Anidulafungin] + CN(C)C/C=C/C(=O)Nc1cc2c(Nc3ccc(F)c(Cl)c3)ncnc2cc1O[C@H]1CCOC1 [Afatinib], the “cell viability of combination” value is 68.6.

`CC(C)N=c1cc2n(-c3ccc(Cl)cc3)c3ccccc3nc-2cc1Nc1ccc(Cl)cc1` [Clofazimine] + CN(C)C/C=C/C(=O)Nc1cc2c(Nc3ccc(F)c(Cl)c3)ncnc2cc1O[C@H]1CCOC1 [Afatinib]: the “cell viability of combination” value amounted to 69.6.

As for `CCCCc1oc2ccccc2c1C(=O)c1cc(I)c(OCCN(CC)CC)c(I)c1.Cl` [Amiodarone HCl] + CN(C)C/C=C/C(=O)Nc1cc2c(Nc3ccc(F)c(Cl)c3)ncnc2cc1O[C@H]1CCOC1 [Afatinib], the “cell viability of combination” value stood at 66.3.

Consider `COc1cccc2c1C(=O)c1c(O)c3c(c(O)c1C2=O)CC(O)(C(=O)CO)CC3OC1CC(N)C(O)C(C)O1.Cl` (stereo not given) [Doxorubicin (Adriamycin) HCl] + CN(C)C/C=C/C(=O)Nc1cc2c(Nc3ccc(F)c(Cl)c3)ncnc2cc1O[C@H]1CCOC1 [Afatinib], for which the “cell viability of combination” value is 40.9.

For `CNCCC(Oc1cccc2ccccc12)c1cccs1.Cl` (stereo not given) [Duloxetine HCl] + CN(C)C/C=C/C(=O)Nc1cc2c(Nc3ccc(F)c(Cl)c3)ncnc2cc1O[C@H]1CCOC1 [Afatinib], the “cell viability of combination” value came to 59.8.

Regarding `C#Cc1cccc(Nc2ncnc3cc(OCCOC)c(OCCOC)cc23)c1` [Erlotinib] + CN(C)C/C=C/C(=O)Nc1cc2c(Nc3ccc(F)c(Cl)c3)ncnc2cc1O[C@H]1CCOC1 [Afatinib], the “cell viability of combination” value is 55.

Take `COc1cccc2c1C(=O)c1c(O)c3c(c(O)c1C2=O)CC(O)(C(=O)CO)CC3OC1CC(N)C(O)C(C)O1.Cl` (stereo not given) [Epirubicin HCl] + CN(C)C/C=C/C(=O)Nc1cc2c(Nc3ccc(F)c(Cl)c3)ncnc2cc1O[C@H]1CCOC1 [Afatinib]: the “cell viability of combination” value amounted to 28.

In the case of `Nc1ccc2cc3ccc([NH3+])cc3nc2c1.Nc1ccc2cc3ccc([NH3+])cc3nc2c1.O=S(=O)([O-])[O-]` [Proflavine Hemisulfate] + CN(C)C/C=C/C(=O)Nc1cc2c(Nc3ccc(F)c(Cl)c3)ncnc2cc1O[C@H]1CCOC1 [Afatinib], the “cell viability of combination” value stood at 116.

For the compound `CCCCCCCCCCCC1=C(O)C(=O)C=C(O)C1=O` [Embelin] + CN(C)C/C=C/C(=O)Nc1cc2c(Nc3ccc(F)c(Cl)c3)ncnc2cc1O[C@H]1CCOC1 [Afatinib], the “cell viability of combination” value was 67.8.

Take `COc1cc(Nc2ncc(F)c(Nc3ccc4c(n3)N(COP(=O)(O)O)C(=O)C(C)(C)O4)n2)cc(OC)c1OC` [Fostamatinib (R788)] + CN(C)C/C=C/C(=O)Nc1cc2c(Nc3ccc(F)c(Cl)c3)ncnc2cc1O[C@H]1CCOC1 [Afatinib]: the “cell viability of combination” value came out at 74.9.

As to `COc1cc(Nc2c(C#N)cnc3cc(OCCCN4CCN(C)CC4)c(OC)cc23)c(Cl)cc1Cl` [Bosutinib (SKI-606)] + CN(C)C/C=C/C(=O)Nc1cc2c(Nc3ccc(F)c(Cl)c3)ncnc2cc1O[C@H]1CCOC1 [Afatinib], the “cell viability of combination” value worked out at 25.9.

With `COc1cc2c(Nc3ccc(Br)cc3F)ncnc2cc1OCC1CCN(C)CC1` [Vandetanib (ZD6474)] + CN(C)C/C=C/C(=O)Nc1cc2c(Nc3ccc(F)c(Cl)c3)ncnc2cc1O[C@H]1CCOC1 [Afatinib], the “cell viability of combination” value worked out at 36.2.

Regarding `Cl.Cl.O=C1c2c(O)ccc(O)c2C(=O)c2c(NCCNCCO)ccc(NCCNCCO)c21` [Mitoxantrone HCl] + CN(C)C/C=C/C(=O)Nc1cc2c(Nc3ccc(F)c(Cl)c3)ncnc2cc1O[C@H]1CCOC1 [Afatinib], the “cell viability of combination” value is 32.2.

For `CCc1cnn2c(NCc3ccc[n+]([O-])c3)cc(N3CCCCC3CCO)nc12` (stereo not given) + CN(C)C/C=C/C(=O)Nc1cc2c(Nc3ccc(F)c(Cl)c3)ncnc2cc1O[C@H]1CCOC1 [Afatinib], the “cell viability of combination” value turned out to be 21.4.

For the compound `CC(C)Nc1cc(-c2c[nH]c(C(=O)NC(CO)c3cccc(Cl)c3)c2)c(Cl)cn1` (stereo not given) + CN(C)C/C=C/C(=O)Nc1cc2c(Nc3ccc(F)c(Cl)c3)ncnc2cc1O[C@H]1CCOC1 [Afatinib], the “cell viability of combination” value came to 50.5.

With `Br.Cc1ccc(Sc2ccccc2N2CCNCC2)c(C)c1` + CN(C)C/C=C/C(=O)Nc1cc2c(Nc3ccc(F)c(Cl)c3)ncnc2cc1O[C@H]1CCOC1 [Afatinib], the “cell viability of combination” value worked out at 55.4.

Regarding `CC(NCCCc1cccc(C(F)(F)F)c1)c1cccc2ccccc12.Cl` (stereo not given) [Cinacalcet HCl] + CN(C)C/C=C/C(=O)Nc1cc2c(Nc3ccc(F)c(Cl)c3)ncnc2cc1O[C@H]1CCOC1 [Afatinib], the “cell viability of combination” value was found to be 67.7.

As to `COc1cc2ncnc(Nc3ccc(F)c(Cl)c3)c2cc1NC(=O)C=CCN1CCCCC1` + CN(C)C/C=C/C(=O)Nc1cc2c(Nc3ccc(F)c(Cl)c3)ncnc2cc1O[C@H]1CCOC1 [Afatinib], the “cell viability of combination” value was determined as 33.

In the case of `CC(C)(C)NC(=O)C1CC2CCCCC2CN1CC(O)C(Cc1ccccc1)NC(=O)C(CC(N)=O)NC(=O)c1ccc2ccccc2n1.CS(=O)(=O)O` (stereo not given) [Saquinavir mesylate] + CN(C)C/C=C/C(=O)Nc1cc2c(Nc3ccc(F)c(Cl)c3)ncnc2cc1O[C@H]1CCOC1 [Afatinib], the “cell viability of combination” value was 61.1.

Consider `COc1ccc(CN2CCN(C(c3ccc(F)cc3)c3ccc(F)cc3)CC2)c(OC)c1OC.Cl.Cl` [Lomerizine HCl] + CN(C)C/C=C/C(=O)Nc1cc2c(Nc3ccc(F)c(Cl)c3)ncnc2cc1O[C@H]1CCOC1 [Afatinib], for which the “cell viability of combination” value is 68.9.

With `CCOc1cc2ncc(C#N)c(Nc3ccc(OCc4ccccn4)c(Cl)c3)c2cc1NC(=O)C=CCN(C)C` [Neratinib (HKI-272)] + CN(C)C/C=C/C(=O)Nc1cc2c(Nc3ccc(F)c(Cl)c3)ncnc2cc1O[C@H]1CCOC1 [Afatinib], the “cell viability of combination” value worked out at 50.9.

Turning to `C#Cc1cccc(Nc2ncnc3cc(OCCOC)c(OCCOC)cc23)c1.Cl` [Erlotinib Hydrochloride] + CN(C)C/C=C/C(=O)Nc1cc2c(Nc3ccc(F)c(Cl)c3)ncnc2cc1O[C@H]1CCOC1 [Afatinib], the “cell viability of combination” value was found to be 54.5.

Consider `O=C1C=CC=CC1=C1NC(=C2C=CC=CC2=O)N(c2ccc(C(=O)O)cc2)N1` [Deferasirox] + CN(C)C/C=C/C(=O)Nc1cc2c(Nc3ccc(F)c(Cl)c3)ncnc2cc1O[C@H]1CCOC1 [Afatinib], for which the “cell viability of combination” value is 68.2.

On to `COc1cc(C(=O)O)ccc1NC(=O)C1NC(CC(C)(C)C)C(C#N)(c2ccc(Cl)cc2F)C1c1cccc(Cl)c1F` (stereo not given) + CN(C)C/C=C/C(=O)Nc1cc2c(Nc3ccc(F)c(Cl)c3)ncnc2cc1O[C@H]1CCOC1 [Afatinib], for which the “cell viability of combination” value is 60.4.

`Cc1c(Cl)cccc1Nc1ccccc1C(=O)O` [Tolfenamic Acid] + CN(C)C/C=C/C(=O)Nc1cc2c(Nc3ccc(F)c(Cl)c3)ncnc2cc1O[C@H]1CCOC1 [Afatinib]: the “cell viability of combination” value came out at 78.5.

In the case of `Cc1ccc(NC(=O)c2ccc(CN3CCN(C)CC3)cc2)cc1Nc1nc(-c2cccnc2)cs1` [Masitinib (AB1010)] + CN(C)C/C=C/C(=O)Nc1cc2c(Nc3ccc(F)c(Cl)c3)ncnc2cc1O[C@H]1CCOC1 [Afatinib], the “cell viability of combination” value was 64.5.

As to `CNCCC(Oc1ccc(C(F)(F)F)cc1)c1ccccc1.Cl` (stereo not given) [Fluoxetine HCl] + CN(C)C/C=C/C(=O)Nc1cc2c(Nc3ccc(F)c(Cl)c3)ncnc2cc1O[C@H]1CCOC1 [Afatinib], the “cell viability of combination” value was determined as 59.1.

Take `Cl.Clc1ccccc1CN1CCc2sccc2C1` [Ticlopidine HCl] + CN(C)C/C=C/C(=O)Nc1cc2c(Nc3ccc(F)c(Cl)c3)ncnc2cc1O[C@H]1CCOC1 [Afatinib]: the “cell viability of combination” value was 75.9.

`O=C(NC1CCN(CCCCC2(C(=O)NCC(F)(F)F)c3ccccc3-c3ccccc32)CC1)c1ccccc1-c1ccc(C(F)(F)F)cc1` [Lomitapide] + CN(C)C/C=C/C(=O)Nc1cc2c(Nc3ccc(F)c(Cl)c3)ncnc2cc1O[C@H]1CCOC1 [Afatinib]: the “cell viability of combination” value came out at 43.9.
